# Screening data deposited in PubChem BioAssay by National Center for Advancing Translational Sciences (NCATS).
# HCV inh = blocks hepatitis C virus. Huh7.5.1 HCVcc-Cre infection, luciferase reporter, 44 h. 340,000 tested, 3.4% active. Potency, µM (titrated, usually from 41.8 µM), for the others: at the highest dose activity change, negative = inhibition, actives largely listed as inhibitors. AID 651820; further: potency means the concentration at half of the fitted maximal effect; on the % scale 0 is the no-effect control and ±100 the full control effect
#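 HCVcc-Cre virus at an moi near 0.5 was added right after compound to cells cultured 4 h from seeding (1,000 cells/well). Luciferase activity was determined 44 h later, 15 min after substrate addition at RT.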
# Pf growth 96h = P. falciparum growth inhibition at 96 hour, primary screen for plastid delayed-death inhibitors; AID 504834; 320,000 tested, 6.9% active; P. falciparum luciferase reporter growth, 96 h; Potency, µM (titrated, usually from 28.7 µM), for the others: top-dose activity change, negative = inhibition, most hits filed as inhibitors; further: potency means the concentration at half of the fitted maximal effect; on the % scale 0 is the no-effect control and ±100 the full control effect
#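 96 h incubation, 37 C, 5% CO2, of luciferase-reporter P. falciparum-infected RBCs (2% hematocrit, 0.05% parasitemia final) with test compounds; endpoint luminescence.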
# AMA1 RON2 block = disrupts binding of P. falciparum AMA1 to RON2. AlphaScreen AMA1-biotinylated RON2 peptide binding. Potency, µM (series often up to 58.2 µM), for the others: at the top dose activity change, negative = inhibition, most hits filed as inhibitors. 360,000 tested, 0.2% active. AID 720542;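 further: potency means the concentration at half of the fitted maximal effect; 0% = vehicle wells and -100% = peptide control; nearly all actives have a fitted effect of over 45% in size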
#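 AMA1 (3D7) with his tag at 25 nM final met compounds first, then biotinylated RON2 peptide at 25 nM; detection used donor plus acceptor beads, 10 µg/mL apiece, read by AlphaScreen after 30 min at room temperature.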
# Cycloheximide cs = counter-screen hit for Shiga toxin inhibitors, cycloheximide; cell reporter, cycloheximide protein synthesis inhibition counterscreen; max response, %; 300,000 tested, 12% active; in the data active means max response mostly above about 13%, no sharp cut-off; inactive means mostly below about 14%; further: read at 38.3 µM for the half of the compounds with a filed dose; 0% is about no effect
# Shiga inhibitor = blocks Shiga toxin action in Vero cells. inhibition, % at 38.7 µM. AID 2315. Vero cells, Shiga toxin protein synthesis inhibition reporter. 290,000 tested, 9.2% active; in the data active means inhibition mostly above about 28%, no sharp cut-off; inactive means mostly below about 43%; further: 0% is about no effect
# Pf growth 48h = P. falciparum growth inhibition at 48 hours (one generation). P. falciparum luciferase growth in erythrocytes, 48 h. Potency, µM (highest dose often 28.7 µM), for inactives: at the highest dose activity change, negative = inhibition, hits mostly inhibitors. 310,000 tested, 5.9% active. AID 504832; further: potency means the concentration at half of the fitted maximal effect; on the % scale 0 is the no-effect control and ±100 the full control effect
#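 Read-out is firefly luciferase luminescence from an integrated reporter in P. falciparum, so falling signal marks reduced parasite growth. Infected erythrocytes were at 2% hematocrit and 0.1% parasitemia (final) in Albumax-supplemented RPMI 1640.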
# * = called active by the depositor; u = inconclusive; x = not tested or not shown; [ ] = another dose, or the depositor's remark. Rows were chosen to be rich in hits. Some 21% of all compounds tested hit in one or more screens of this group. Unless noted, the call rests on the fitted dose curve; in most records, active means well fitted curve in the direction sought with a large enough effect; inconclusive means small, poorly fitted or top-dose-only effect, or another doubt; inactive means no such curve, though single readings can be large; an effect the other way counts as inactive or inconclusive.
SMILES,HCV inh,Pf growth 96h,AMA1 RON2 block,Cycloheximide cs,Shiga inhibitor,Pf growth 48h
OC1CCCN(Cc2ccc3c(c2)Cc2ccccc2-3)C1 (configuration not stated),-29.4%,0.0%,-3.1%,16.0*,45.0,31.2%
Nc1ncnc2c1ncn2[C@@H]1O[C@H](C(=O)Nc2ccc(C(=O)N3CCCCC3)cc2)[C@@H](O)[C@H]1O,x,x,-1.1%,x,x,x
COc1cc(C)ccc1OCCCOc1cc(C)ccc1Cl,17.3%,x,57.8%,x,x,x
CSCC[C@@H](CO)NC(=O)[C@H]1O[C@@H](n2ccc(N)nc2=O)[C@H](O)[C@@H]1O,x,x,4.6%,x,x,x
Cc1ccc(S(=O)(=O)N2CCN(C(C)C(=O)Nc3ccccc3-c3ccccc3)CC2)cc1 (configuration not stated),u,7.38µM*,-4.8%,-2.5,2.4,9.28µM*
COc1cc(CO)ccc1OCc1ccc(Cl)nc1,14.9%,213.1%,15.6%,51.0*,149.5*,134.6%
O=C(NNC1CC(=O)N(c2ccc(Br)cc2)C1=O)c1cccs1 (configuration not stated),-15.7%,58.9%,109.0%,13.7,34.7*,16.3%
COc1cc(Cl)ccc1OCc1cc(C(=O)N2CCCCC2c2cccnc2)no1 (configuration not stated),0.8%,u,0.6%,17.1*,31.7,u
NC(=O)[C@@H]1CC2(CC(c3cccc(NC(=O)CC(c4ccccc4)c4ccccc4)c3)=NO2)CN1C(=O)COc1ccc(Cl)cc1 (some centres not stated),u,11.7µM*,-5.1%,4.0,6.3,u
COc1ccccc1NC(=S)N=Nc1c(O)[nH]c2ccc(Br)cc12,u,1.04µM*,59.9%,20.7,42.4,0.928µM*
CC1(C)C(=O)Nc2ccccc2N1C(=O)COC(=O)CNS(=O)(=O)c1ccc(Br)cc1Cl,24.7%,x,-9.5%,x,x,x
NC1CCN(c2nc3c(cc2F)c(=O)c(C(=O)O)cn3-c2ccc(F)cc2F)C1 (configuration not stated),4.4%,1.07µM*,9.4%,x,x,3.79µM*
CC1=C(C(=O)O)N2C(=O)C(NC(=O)c3ccc(F)cc3)C2SC1 (configuration not stated),13.5%,2.5%,26.9%,x,x,10.8%
COc1c(C)cc(Br)cc1C(=O)Nc1ccc(Cc2ccncc2)cc1,u,-1.7%,-16.0%,-4.9,-10.6,u
COc1ccc(C(=O)NCC(=O)OCC(=O)Nc2cc([N+](=O)[O-])ccc2F)cc1,-18.2%,5.7%,14.8%,-9.8,14.6,21.5%
O=C(CCc1ccccc1)N/N=C/c1cc(Br)ccc1O,11.2µM*,6.57µM*,59.3%,6.7,-13.7,4.15µM*
CCOC(=O)C1CN(S(=O)(=O)c2ccc(C)cc2)CCN1S(=O)(=O)c1ccc(C)cc1 (configuration not stated),-6.4%,14.7µM*,7.1%,-1.6,37.3,u
COc1ccc2cc3cc(C(=O)N4CCN(C5CCCCC5)CC4)oc3nc2c1,13.4%,-21.2%,12.8%,6.3,6.8,u
CCOc1ccc(NC(=O)CC(=O)Nc2ccc(OCC)cc2)cc1,6.3%,31.2%,10.5%,12.2,66.6*,x
O=C(O)c1ccc(NN=Cc2cc(=O)[nH]c(=O)[nH]2)cc1,4.9%,x,22.3%,x,x,x
Cc1cc(NC(=O)c2cc(-c3ccccn3)nc3c(Cl)cccc23)no1,7.1%,2.08µM*,-7.4%,-0.6,-9.4,-3.8%
Cc1ccc(S(=O)(=O)NNC(=O)c2ccc3ccccc3n2)cc1,8.9%,u,31.6%,-3.0,8.0,-2.3%
CC1=NN=C(c2ccc(N)cc2)c2cc3c(cc2C1)OCO3,-25.7%,u,-7.4%,x,x,11.7µM*
O=C(Nc1ccc2c3c(cccc13)CC2)c1ccccc1,x,x,2.3%,x,x,x
CCOc1ccccc1NC(=O)CSc1nnc(NC(=O)c2ccco2)s1,13.1%,36.1%,-7.4%,-2.2,13.8,4.8%
SMILES,HCV inh,Pf growth 96h,AMA1 RON2 block,Cycloheximide cs,Shiga inhibitor,Pf growth 48h
CN1C(=O)/C(=C/c2coc3ccc(O)cc3c2=O)SC1=S,5.5%,0.0%,1.4%,-1.0,-3.6,-3.4%
CCOC(=O)C1CCN(C(=O)COc2ccc(S(=O)(=O)N3CCCC3)cc2C)CC1,-26.4%,3.29µM*,-3.4%,-1.2,-11.1,-21.0%
CCN(C(=O)C(C)Sc1nnc(-c2ccncc2)n1C)C1CCCCC1 (configuration not stated),11.8%,x,-1.0%[11.6 µM],x,x,x
CC(C)(C)c1ccc(-c2nc(C#N)c(NCCCn3ccnc3)o2)cc1,0.3%,8.28µM*,7.7%,9.2,10.3,u
O=C(COC(=O)CNC(=O)c1cccc([N+](=O)[O-])c1)Nc1nc2ccccc2s1,-13.2%,8.2%,14.0%,15.0*,32.5,8.5%
Cc1ccc(C(=O)C2CN(C)CC2C(=O)c2ccc(C)cc2)cc1 (configuration not stated),5.5%,29.0%,-15.2%,23.2*,38.8*,-2.5%
O=C(CNC(=O)c1cccc(F)c1)N/N=C/c1ccc([N+](=O)[O-])s1,u,u,11.8%,17.9,-4.2,-5.5%
COc1ccc(CC(=O)Nc2cc(C)ccn2)cc1,15.6%,-1.0%,-6.9%,42.0*,86.3*,92.8%
CCOC(=O)c1ccc(N2CCOCC2)c(NS(=O)(=O)c2ccc(F)cc2)c1,0.4%,u,3.9%,5.9,-9.2,-3.4%
Cc1ccc(NC(=O)CCl)c(C)c1,u,10.4µM*,3.5%,2.7,2.3,1.85µM*
Cc1cccc(NC(=O)CN2CCCCCC2)c1,15.2%,20.2%,-25.6%,5.5,19.3,22.5%
CN(C)CC/C=C1/c2cc(F)ccc2CSc2ccc(F)cc21,u,u,-13.3%,-2.5,-17.8,u
CCCOc1ccc(C(=O)N/N=C/c2c[nH]c3ccc(Br)cc23)cc1,12.6µM*,u,0.0%,0.7,26.9,13.8%
CCc1ncc(C(=O)c2ccc(OC)cc2)n1C,28.7%,160.9%,31.4%,14.2*,8.6,24.4%
O=C(NCCN1CCC2(CC1)C(=O)NCN2c1cccc(F)c1)c1ccc2ccccc2c1,x,x,-23.3%,x,x,x
Cc1cccc(C)c1N=C1NN=C(c2ccccc2F)CS1,u,u,48.6%,6.7,13.9,-2.1%
Cc1nc2c(N)nn(C)c2nc1C,x,x,9.2%,x,x,x
CCOc1ccc(C2CC(c3cccc(Cl)c3)n3nc(N)nc3N2)cc1 (configuration not stated),3.8%,3.7µM*,-0.2%,-5.8,-11.4,4.4%
Cc1ccc2nc(/C(C#N)=C/c3cn[nH]c3-c3ccc(F)cc3)[nH]c2c1,-70.6%,u,10.5%,6.6,13.5,u
O=C(NCCCO)c1ccc2nc(-c3ccco3)c(-c3ccco3)nc2c1,-11.7%,54.5%,u,9.4,-7.0,7.7%
